Reference: PubChem BioAssay (Tox21)
Results filed as inconclusive are left out. Active and inactive are the calls of the source. Calls follow the shape of the dose curve; as a rule, active = well fitted curve in the direction sought with a large enough effect in the repeat runs; inconclusive = weak or mixed curves; inactive = no such curve, though single readings can be large; an effect the other way counts as inactive or inconclusive.

What was measured:
[1] = qHTS RealTime-Glo MT Cell Viability Assay in HEK293 cells - 16 hour (AID 1224872); also: nearly all actives have a fitted effect of over 50% in size; also: potency is read from the fitted curve at half-maximal effect
In short: (§1)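 Quantitative high-throughput screen of the Tox21 10K library in HEK293: cells and RealTime-Glo reagents plated together, compound added at 5 h, luminescence monitored through 40 h at 37 C.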

[2] = qHTS RealTime-Glo MT Cell Viability Assay in HepG2 cells - 8 hour (AID 1224873); also: nearly all actives have a fitted effect of over 55% in size; also: potency is read from the fitted curve at half-maximal effect
In short: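 Real-time viability: cells seeded at 600 per well together with NanoLuc and cell-permeant prosubstrate, compounds added after 5 h incubation. Luminescence tracked at 0, 8, 16, 24, 32 and 40 h of exposure.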

[3] = qHTS RealTime-Glo MT Cell Viability Assay in HEK293 cells - 40 hour (AID 1224874); details: RealTime-Glo luminescence; max response: active compounds read low; also: nearly all actives have a fitted effect of over 50% in size; also: potency is read from the fitted curve at half-maximal effect
In short: (§2)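 Real-time viability in HEK293: signal arises when living cells convert a prosubstrate for NanoLuc in the medium, so luminescence tracks viable cell number. Compound (23 nL, DMSO) added 5 h post-seeding; kinetic reads at 0–40 h, 37 C.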

[4] = A CellTox Green Cytotoxicity Assay to monitor cytotoxicity in HepG2 cells - 16 hour (AID 1224876); also: nearly all actives have a fitted effect of over 45% in size; also: potency is read from the fitted curve at half-maximal effect
In short: (§3)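 Cells and non-lytic dye reagent are dispensed together (600 HepG2 cells/well) and incubated 5 h before DMSO compound transfer. Kinetic fluorescence is then recorded in the same wells during 40 h at 37 C.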

[5] = qHTS RealTime-Glo MT Cell Viability Assay in HepG2 cells - 32 hour (AID 1224877); also: nearly all actives have a fitted effect of over 55% in size; also: potency is read from the fitted curve at half-maximal effect
In short: (§4)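 Compound treatment began 5 h after plating HepG2 cells (600/well) with NanoLuc luciferase and prosubstrate. Plates stayed at 37 C for 40 h; luminescence was captured at six time points, 0 h through 40 h.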

[6] = A CellTox Green Cytotoxicity Assay to monitor cytotoxicity in HepG2 cells - 24 hour (AID 1224878); also: nearly all actives have a fitted effect of over 45% in size; also: potency is read from the fitted curve at half-maximal effect
In short: as §3

[7] = A CellTox Green Cytotoxicity Assay to monitor cytotoxicity in HepG2 cells - 40 hour (AID 1224879); also: nearly all actives have a fitted effect of over 40% in size; also: potency is read from the fitted curve at half-maximal effect
In short: as §3

[8] = A CellTox Green Cytotoxicity Assay to monitor cytotoxicity in HEK293 cells - 32 hour (AID 1224881); also: nearly all actives have a fitted effect of over 40% in size; also: potency is read from the fitted curve at half-maximal effect
In short: (§5)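 Cells (HEK293, 600/well) and dye reagent are dispensed together. After 5 h at 37 C, 23 nL compound is pinned in. Plates stay at 37 C for 40 h with fluorescence read at 0h, 8h, 16h, 24h, 32h and 40h.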

[9] = A CellTox Green Cytotoxicity Assay to monitor cytotoxicity in HepG2 cells - 0 hour (AID 1224882); also: nearly all actives have a fitted effect of over 35% in size
In short: as §3

[10] = A CellTox Green Cytotoxicity Assay to monitor cytotoxicity in HepG2 cells - 32 hour (AID 1224883); also: nearly all actives have a fitted effect of over 50% in size; also: potency is read from the fitted curve at half-maximal effect
In short: as §3

[11] = A CellTox Green Cytotoxicity Assay to monitor cytotoxicity in HEK293 cells - 8 hour (AID 1224884); also: nearly all actives have a fitted effect of over 35% in size
In short: as §5

[12] = qHTS RealTime-Glo MT Cell Viability Assay in HepG2 cells - 16 hour (AID 1224885); also: nearly all actives have a fitted effect of over 50% in size; also: potency is read from the fitted curve at half-maximal effect
In short: as §4

[13] = qHTS RealTime-Glo MT Cell Viability Assay in HEK293 cells - 24 hour (AID 1224886); also: nearly all actives have a fitted effect of over 50% in size; also: potency is read from the fitted curve at half-maximal effect
In short: as §1

[14] = qHTS RealTime-Glo MT Cell Viability Assay in HEK293 cells - 8 hour (AID 1224887); also: nearly all actives have a fitted effect of over 50% in size; also: potency is read from the fitted curve at half-maximal effect
In short: as §2

[15] = A CellTox Green Cytotoxicity Assay to monitor cytotoxicity in HEK293 cells - 16 hour (AID 1224888); also: nearly all actives have a fitted effect of over 35% in size
In short: as §5

[16] = A CellTox Green Cytotoxicity Assay to monitor cytotoxicity in HepG2 cells - 8 hour (AID 1224890); also: nearly all actives have a fitted effect of over 45% in size
In short: as §3

[17] = qHTS assay to identify small molecule antagonists of the estrogen receptor alpha (ER-alpha) signaling pathway using the BG1 cell line in the presence of 0.1 nM 17-beta-estradiol - cell viability counter screen (AID 1259241); also: nearly all actives have a fitted effect of over 40% in size; also: potency is read from the fitted curve at half-maximal effect
In short: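 Cytotoxicity counter-screen: live-cell protease activity measured by fluorescence (30 min reagent step) in the same wells. Cells were VM7Luc4E2 with endogenous ER-alpha and ERE-driven luciferase, treated 22 hr at 37C alongside 0.1 nM 17beta-estradiol final.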

[18] = qHTS RealTime-Glo MT Cell Viability Assay in HEK293 cells - 0 hour (AID 1224880); also: top concentration of the series differs between compounds; nearly all actives have a fitted effect of over 45% in size
In short: as §2

[19] = qHTS RealTime-Glo MT Cell Viability Assay in HepG2 cells - 0 hour (AID 1224889); also: nearly all actives have a fitted effect of over 50% in size
In short: as §4

[20] = A CellTox Green Cytotoxicity Assay to monitor cytotoxicity in HEK293 cells - 24 hour (AID 1224875)
In short: as §5
% is scaled to controls: 0 for no effect and ±100 for the full control effect.

O=C(O)c1cc(O)c2ccccc2c1O
active: Potency [1] 38.9 µM | Potency [2] 17.4 µM | Potency [3] 38.9 µM | Potency [4] 43.6 µM | Potency [5] 21.9 µM | Potency [6] 43.6 µM | Potency [7] 24.5 µM | Potency [8] 21.9 µM | Potency [10] 24.5 µM | Potency [12] 19.5 µM | Potency [13] 43.6 µM | Potency [14] 17.4 µM | Potency [17] 34.4 µM
inactive: Potency [9] | Potency [11] | Potency [15] | Potency [16]

Cc1ccc(C(=O)O)cc1
inactive: Potency [1] | Potency [2] | max response [3] 10% | Potency [5] | Potency [18] | Potency [8] | Potency [9] | Potency [11] | Potency [12] | Potency [13] | Potency [14] | Potency [19] | Potency [16] | Potency [17]

Cc1cc(=O)oc2cc(O)cc(O)c12
inactive: Potency [1] | Potency [2] | max response [3] -8.17% | Potency [4] | Potency [5] | Potency [6] | Potency [7] | Potency [18] | Potency [9] | Potency [10] | Potency [11] | Potency [12] | Potency [13] | Potency [14] | Potency [19] | Potency [16] | Potency [17]

CCOC(=O)NNc1ccc(N(CC)CC(C)O)nn1 (stereo not given)
inactive: Potency [1] | Potency [2] | max response [3] 7.18% | Potency [4] | Potency [5] | Potency [6] | Potency [7] | Potency [8] | Potency [9] | Potency [10] | Potency [11] | Potency [12] | Potency [13] | Potency [14] | Potency [15] | Potency [16] | Potency [17]

O=C(O)Cc1ccc2c(c1)C(=O)c1ccccc1CO2
inactive: Potency [1] | Potency [2] | Potency [20] | Potency [4] | Potency [5] | Potency [6] | Potency [7] | Potency [18] | Potency [8] | Potency [9] | Potency [10] | Potency [11] | Potency [12] | Potency [13] | Potency [14] | Potency [15] | Potency [19] | Potency [16] | Potency [17]

CCc1cccc(CC)c1NC(=O)CN(CC(=O)O)CC(=O)O
inactive: Potency [1] | Potency [2] | max response [3] 1.69% | Potency [4] | Potency [5] | Potency [6] | Potency [7] | Potency [18] | Potency [8] | Potency [9] | Potency [10] | Potency [11] | Potency [12] | Potency [14] | Potency [15] | Potency [19] | Potency [16] | Potency [17]

CN(C)Cc1cc(C(C)(C)C)c(O)c(C(C)(C)C)c1
inactive: Potency [1] | Potency [2] | Potency [20] | Potency [4] | Potency [5] | Potency [6] | Potency [7] | Potency [18] | Potency [8] | Potency [9] | Potency [10] | Potency [11] | Potency [12] | Potency [13] | Potency [14] | Potency [19] | Potency [16] | Potency [17]

CCCCOC(=O)CO
inactive: Potency [1] | Potency [2] | max response [3] -0.491% | Potency [4] | Potency [6] | Potency [7] | Potency [18] | Potency [8] | Potency [9] | Potency [10] | Potency [11] | Potency [12] | Potency [13] | Potency [14] | Potency [15] | Potency [16]

C#C[C@]1(OC(C)=O)CC[C@H]2[C@@H]3CCC4=C/C(=N/O)CC[C@@H]4[C@H]3CC[C@@]21CC
active: Potency [1] 23.9 µM | Potency [13] 23.9 µM | Potency [14] 21.3 µM
inactive: Potency [2] | Potency [20] | Potency [4] | Potency [5] | Potency [6] | Potency [7] | Potency [18] | Potency [8] | Potency [9] | Potency [10] | Potency [11] | Potency [12] | Potency [15] | Potency [16] | Potency [17]

CCCCOC(=O)CC
inactive: Potency [1] | Potency [2] | max response [3] 2.07% | Potency [20] | Potency [18] | Potency [8] | Potency [9] | Potency [11] | Potency [12] | Potency [14] | Potency [15] | Potency [19] | Potency [16] | Potency [17]

CC[C@H](C)COC(=O)/C=C/c1ccc(N=Cc2ccc(OC)cc2)cc1
active: Potency [1] 21.8 µM | Potency [3] 21.8 µM | Potency [13] 21.8 µM
inactive: Potency [2] | Potency [4] | Potency [5] | Potency [9] | Potency [11] | Potency [12] | Potency [15] | Potency [19] | Potency [16]

C#Cc1ccc(-c2ccccc2F)cc1
inactive: Potency [1] | Potency [2] | max response [3] 5.33% | Potency [4] | Potency [5] | Potency [6] | Potency [8] | Potency [9] | Potency [10] | Potency [11] | Potency [12] | Potency [13] | Potency [14] | Potency [15] | Potency [16]
